FMDV inh: High Throughput Screening for Foot and Mouth Disease Virus Antivirals | AID 1159524, 2015 | Potency, µM (series often up to 57.9 µM), for inactives: top-dose activity change, negative = inhibition, usual class: inhibitors | FMDV antiviral cell-based qHTS | 410,000 compounds, 1.2% hits; calls by dose curve; tested in HEK293T cells; also: read-out not given here; potency is read from the fitted curve at half-maximal effect; nearly all actives have a fitted effect of over 45% in size
HCMV inh: qHTS Assay for inhibitors of the human cytomegalovirus (HCMV) | 410,000 compounds, 4.5% hits | HFF cells, HCMV-luciferase reporter, 72 h; active compounds read low | activity change, negative = inhibition, % at 57.5 µM; in the data active = activity change below about -60%; inconclusive = no clear call, values can overlap the other calls; inactive = above about -39%
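Cell-based, HFFs, 1000 cells/well, 16 h 37C; cpds in DMSO + HCMV-luc, MOI 1 PFU/cell; 72 h 37C; OneGlo luminescence after 5 min RT; norm. to buffer vs Salinomycin 10uM.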
Marburg entry inh: qHTS for inhibitors of binding or entry into cells for Marburg Virus. Marburg virus pseudotyped entry inhibition, cell reporter. Potency, µM (series often up to 37.8 µM), for the others: at the highest dose activity change, negative = inhibition, most hits filed as inhibitors. 300,000 compounds, 1.8% hits. AID 540276, 2011; calls by dose curve; tested in HEK293 cells; also: potency is read from the fitted curve at half-maximal effect
HCV inh: qHTS Assay for Inhibitors of Hepatitis C Virus (HCV); Huh7.5.1 HCVcc-Cre infection, luciferase reporter, 44 h; Potency, µM (titrated, usually from 41.8 µM), for inactives: at the top dose activity change, negative = inhibition, most hits filed as inhibitors; 340,000 compounds, 3.4% hits; also: potency is read from the fitted curve at half-maximal effect
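HCVcc-Cre virus at an moi near 0.5 was added right after compound to cells cultured 4 h from seeding (1,000 cells/well). Luciferase activity was determined 44 h later, 15 min after substrate addition at RT.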
Lassa entry inh: qHTS for Inhibitors of binding or entry into cells for Lassa Virus | Lassa virus pseudotype entry inhibition, cell reporter | Potency, µM (series often up to 37.9 µM), without a hit: top-dose activity change, negative = inhibition, hits mostly inhibitors | 300,000 compounds, 1.2% hits | AID 540256, 2011; calls by dose curve; tested in HEK293 cells; also: potency is read from the fitted curve at half-maximal effect; nearly all actives have a fitted effect of over 50% in size
FBPA Giardia inh: qHTS Assay for Inhibitors of Fructose-1,6-bisphosphate Aldolase from Giardia Lamblia | A8B2U2 | purified Giardia FBPA | Potency, µM (series often up to 59.6 µM), inactives show at the highest dose activity, negative = inhibition, usual class: inhibitors | 290,000 compounds, 0.71% hits | AID 2451, 2010; also: potency is read from the fitted curve at half-maximal effect; nearly all actives have a fitted effect of over 55% in size
Target sequence (A8B2U2 whole entry, looked up): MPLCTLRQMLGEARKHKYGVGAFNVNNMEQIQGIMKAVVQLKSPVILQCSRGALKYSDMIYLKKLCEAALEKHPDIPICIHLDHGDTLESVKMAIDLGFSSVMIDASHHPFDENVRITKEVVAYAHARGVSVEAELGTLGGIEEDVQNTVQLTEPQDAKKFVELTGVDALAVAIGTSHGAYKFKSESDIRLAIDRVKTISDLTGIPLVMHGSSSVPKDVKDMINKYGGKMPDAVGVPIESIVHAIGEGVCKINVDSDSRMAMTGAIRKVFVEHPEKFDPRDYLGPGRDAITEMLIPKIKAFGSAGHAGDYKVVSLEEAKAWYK
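40 nM FBPA preincubated 10 min at RT with compound (up to 57.5 uM final), then substrate plus GAPDH/TPI/NAD/arsenate coupling and diaphorase/resazurin added. Fluorescence read after 20 min at RT, 525/598 nm.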
An asterisk follows results filed as active; ? = inconclusive; . = no result given; [ ] = another dose, or the depositor's remark. In the library only some 8.3% were active in any assay of this set; here they are far more common. Unless noted, calls follow the shape of the dose curve; as a rule, active = well fitted curve in the direction sought with a large enough effect; inconclusive = small, poorly fitted or top-dose-only effect, or another doubt; inactive = no such curve, though single readings can be large; an effect the other way counts as inactive or inconclusive. % is scaled to controls: 0 for no effect and ±100 for the full control effect.

SMILES | FMDV inh | HCMV inh | Marburg entry inh | HCV inh | Lassa entry inh | FBPA Giardia inh
CCOC(=O)C1=C(COC(=O)/C=C/c2ccc(OC)cc2)NC(=O)NC1C (centres undefined) | ? | -5.0 | -22.6% | 3.16µM* | ? | .
CN(C)CCNC(=O)C(=O)NCC1OCCN1S(=O)(=O)c1ccc(F)cc1 (centres undefined) | -17.3% | 13.3 | . | . | . | .
O=C(Nc1cccc(O)c1)c1noc2c1CCCCC2 | . | -60.6* | ? | -18.0% | ? | -2.6%
O=C(N/N=C/c1ccc(O)cc1)c1[nH]c2ccc(Br)cc2c1-c1ccccc1 | -18.6% | -93.8* | ? | 2.6% | ? | 0.7%
O=[N+]([O-])c1ccc(O)c(-c2ccnc3cc(-c4ccccc4)nn23)c1 | ? | -77.8* | -15.3%[46.1 µM] | . | ? | .
Fc1ccc(Nc2c3c(nc4nncn24)CCC3)cc1 | -21.1% | 15.0 | -14.7%[46.1 µM] | . | 3.3%[46.1 µM] | .
O=C(Nc1ccccc1C(=O)OCc1cc(=O)n2ccsc2n1)c1cccc(F)c1 | 1.6% | -36.2 | . | . | -2.0%[46.1 µM] | .
O=C(Nc1cccnc1)c1cc2c(s1)-c1ccccc1OC2 | 4.8% | -61.9* | . | ? | . | 3.7%
CC1CCCCN1C(=O)Cn1cc(C=C2C(=O)N(C)C(=O)N(C)C2=O)c2ccccc21 (centres undefined) | -27.8% | -62.5* | -13.7% | 22.6% | -3.5% | .
COc1cccc(NC(=O)COc2ccc(Br)c(C)c2)c1 | 61.4% | 21.9 | . | -8.0% | . | 4.4%
COc1cc(C2C3=C(COC3=O)Oc3cc4c(cc32)OCO4)cc(OC)c1O (centres undefined) | -17.4% | -79.4* | ? | -18.4% | ? | .
Cc1ccc(S(=O)(=O)N2CCOCC2)cc1C(=O)Nc1ccncc1 | -9.3% | 11.2 | . | 6.3% | . | .
CCn1c(SCC(=O)Nc2cc3oc4ccccc4c3cc2OC)nnc1-c1cccs1 | . | -18.9 | ? | 10µM* | ? | 2.8%
Cc1ccc(C)c(N2CCN(C3CCCCC3NS(=O)(=O)c3ccccc3)CC2)c1 (centres undefined) | ? | . | . | 11.2µM* | . | -9.8%
O=C1C(Oc2ccccc2)C(c2cccs2)N1Cc1ccc2c(c1)OCO2 (centres undefined) | -21.7% | -37.5 | ? | ? | -10.8% | 9.1%
CCS(=O)(=O)Nc1cccc(C(=O)CC2(O)C(=O)Nc3ccccc32)c1 (centres undefined) | -27.7% | -8.1 | 5.0% | -1.2% | 0.0% | 7.7%
COCCNC(=O)C(c1ccc(C)o1)N(C(=O)c1snc(C(N)=O)c1N)c1ccc(C)c(C)c1 (centres undefined) | 5.9% | -65.2* | -1.8% | -23.5% | 2.5% | 4.3%
Cc1ccc2cccc(NC(=O)C(C)Oc3ccc(Cl)cc3Cl)c2n1 (centres undefined) | -26.5% | -23.2 | ? | . | -5.6%[46.1 µM] | .
Cc1ccc(C(=O)n2nc(C)c(S(=O)(=O)N3CCCCCC3)c2C)cc1C | 4.2% | 23.7 | . | . | 0.2%[46.1 µM] | .
COc1ccc(-c2csc3nc(-c4ccc(F)cc4)oc(=O)c23)cc1 | -3.3% | 8.0 | . | . | -5.7%[46.1 µM] | .
Cc1ccc(Cn2nnc3c(=O)[nH]c(C4CCN(S(=O)(=O)Cc5ccccc5)CC4)nc32)cc1 | 19.6% | 27.3 | ? | ? | 11.2µM* | 1.8%
C/C(=N\NC(N)=S)C12CC3CC(CC(C3)C1)C2 | . | -68.7* | ? | ? | ? | -4.0%
Cc1ccc(-c2nnc(Sc3nc4ccccc4o3)c3ccccc23)cc1 | 61.4% | -11.4 | -23.6% | ? | 3.4% | 0.5%
NS(=O)(=O)c1ccc(CCNc2nn3c(-c4ccc(F)c(Cl)c4)cnc3s2)cc1 | ? | -75.2* | . | . | . | .
O=C(CSc1nnc(-c2cc3ccccc3cc2O)n1Cc1ccco1)c1ccc(F)cc1 | -13.9% | ? | ? | 15.8µM* | 23.1µM* | -1.9%
SMILES | FMDV inh | HCMV inh | Marburg entry inh | HCV inh | Lassa entry inh | FBPA Giardia inh
Cn1c(=O)[nH]c(=O)c2[nH]c(N(Cc3ccccc3)Cc3ccccc3)nc21 | 39.8µM* | 74.7 | -3.4%[46.1 µM] | -26.1% | ? | 12.0%
OC(COc1ccc(Cl)cc1)CN1C2=NCCCN2c2ccccc21 (centres undefined) | -4.2% | 12.3 | ? | 12.6µM* | -9.4% | -0.7%
CN(C)/C=C/C(=O)c1ccc([N+](=O)[O-])c(CS(=O)(=O)c2ccccc2)c1 | -7.6% | -98.2* | -2.4%[46.1 µM] | 0.7% | 9.0%[46.1 µM] | -8.3%
N=c1c2c(-c3ccccc3)c(-c3ccccc3)n(Cc3ccccc3)c2ncn1CCCn1ccnc1 | -26.5% | -74.0* | ? | 0.501µM* | ? | 1.8%
Cc1ccc([C@H]2C[C@@H](O)[C@H](n3cc(COC(=O)c4ccccc4)nn3)CN2CC2CCCCC2)cc1 | -4.3% | -89.0* | . | . | 1.3%[46.1 µM] | .
Cc1ccc(NC(=O)c2cccc(N3CCCS3(=O)=O)c2)cc1 | 12.8% | 41.9 | . | . | 10.7%[46.1 µM] | .
CC1CC(C)CN(C(=O)c2nn(C)c3c2CSc2ccccc2-3)C1 (centres undefined) | -3.8% | -12.9 | . | -18.3% | . | -6.1%
Cc1cccc(CNC(=O)c2cnn(-c3ncc4c(n3)-c3ccccc3CC4)c2C2CC2)n1 | 3.6% | . | . | . | . | .
c1ccc(Nc2ccc3ccccc3c2)cc1 | 33.5% | ? | . | -20.5% | . | .
Cc1c(Cl)cccc1NC(=O)Nc1nnc(N(C)C2CCCCC2)s1 | 1.4% | 3.8 | ? | . | 7.1%[46.1 µM] | .
COc1ccccc1C(CNC(=O)CNC(=O)c1cccc(Cl)c1)N1CCCC1 (centres undefined) | -12.7% | 3.6 | 7.08µM* | 5.7% | 3.2% | .
O=C(OCn1ncc(Cl)c(Cl)c1=O)c1cccc(C(F)(F)F)c1 | 14.1µM* | . | ? | ? | ? | 2.3%
COC(=O)Nc1ccc(S(=O)(=O)N2CCC(C(=O)N3CCCC(C)C3)CC2)cc1 (centres undefined) | 5.9% | -38.0 | -2.3%[46.1 µM] | -12.9% | -0.1%[46.1 µM] | 9.3%
Cc1cccc(OCC(=O)Nc2nnn(C)n2)c1C | 6.7% | -101.9* | -19.1% | 3.4% | 26.3% | 0.7%

Screens deposited in PubChem BioAssay by National Center for Advancing Translational Sciences (NCATS).
